Laboratory results reported in PubChem BioAssay.
Values joined by “and” are separate entries in the source; they are usually repeats but may differ in a detail not shown here. Equal entries are not always repeated. Active and inactive are the calls of the source. Unless noted, the rule behind the calls is not given here.

Assays:
[1] = test system: Wnt5a (protein binding on small-molecule microarray); test: small molecules binding Wnt5a protein – biophysical, small-molecule microarray, 635/667 nm fluorescence, primary screen (AID 1142); conditions: 635 nm fluorescence, higher = more signal;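 note: fluorescence read at 667 nm with signal to noise per printed feature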
[2] = ATP-based viability of Huh7 replicon cells – cell-based, CellTiter-Glo luminescence, basal, 48 h, cytotoxicity control for HCV replication inhibitor project, primary screen (AID 1143); conditions: higher = more signal, called active from +8 up or from −8 down;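 note: Huh7 hepatoma cells carrying a hepatitis C replication reporter with no stimulus; test concentration not given here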
[3] = Pseudomonas biofilm growth suppression – PAO1 strain, BacTiter-Glo luminescence, LB-PBS, primary screen (AID 1144); conditions: P. aeruginosa PAO1 biofilm, 12 h, higher = more signal
[4] = basal CRE-LacZ reporter activity in PC12 – cell-based, unstimulated, primary screen (AID 1145); conditions: no forskolin, luminescence, 4.5 h, higher = more signal, called active from +8 up or from −8 down
[5] = forskolin-driven CRE-LacZ activity in PC12 – cell-based, CRE-LacZ reporter, forskolin-stimulated, primary screen (AID 1146); conditions: luminescence, 4.5 h, higher = more signal, called active from +8 up or from −8 down;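 note: PC12 cells with 6xCRE LacZ reporter stimulated by forskolin 10 µM; beta-galactosidase reporter signal reflecting CREB driven transcription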
[6] = target: Streptavidin (Streptomyces avidinii) (UniProt P22629); test: compounds binding control protein streptavidin – biophysical, small-molecule microarray, 635/667 nm fluorescence, artefact control for SMM compound annotation, primary screen (AID 1147); conditions: higher = more signal;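 note: signal reflects streptavidin binding to arrayed compounds as a control protein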
[7] = probe aInhba binding on compound microarray – biochemical, small-molecule microarray, 635/667 nm fluorescence, primary screen (AID 1148); conditions: higher = more signal;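 note: score merges 667nm spot fluorescence with signal-to-noise for antibody binding to printed compounds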
Torsin-1A (Homo sapiens) [8] = target: Torsin-1A (Homo sapiens) (UniProt O14656); test: TOR1A wild-type binding on microarray – cell lysate, small-molecule microarray, lysate, 635/667 nm, primary screen (AID 1149); conditions: COS7 hTOR1A-WT lysate, 635 nm fluorescence, higher = more signal
Torsin-1A (Homo sapiens) [9] = target: Torsin-1A (Homo sapiens) (UniProt O14656); test: torsin A mutant lysate binding on microarrays – cell lysate, small-molecule microarray, COS7 lysate, 635/667 nm fluorescence, primary screen (AID 1150); conditions: COS7 hTOR1A mutant lysate, 635 nm fluorescence, higher = more signal;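 note: score pools 667 nm emission and signal to noise measuring lysate protein binding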
[10] = test system: Sonic hedgehog protein (Shh); test: Sonic hedgehog microarray binding compounds – biochemical, small-molecule microarray, 635/667 nm fluorescence, primary screen (AID 1151); conditions: 635 nm fluorescence, higher = more signal;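 note: Shh protein binding to compounds spotted on small-molecule microarray slides; score combines spot fluorescence intensity with signal-to-noise across triplicate slides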
[11] = optical density shifts of acrAB sulA E. coli – strain DRC41, OD650, 48 h, E. coli filamentation inducer project, primary screen (AID 1152); conditions: higher = more signal, called active from +8 up or from −8 down;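 note: E. coli MC1000 strain DRC41 lacking acrAB efflux pump and sulA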
[12] = probe aLefty1 binding on compound microarray – biochemical, small-molecule microarray, 635/667 nm fluorescence, primary screen (AID 1153); conditions: higher = more signal;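 note: score merges spot fluorescence with signal-to-noise ratio from the scanned slide images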
[13] = plasmodial surface anion channel blockers, osmotic lysis – cell-based, P. falciparum Indochina, OD700, 1 h, primary screen (AID 1154); conditions: P. falciparum Indochina infected RBC osmotic lysis, higher = more signal, called active from +8 up or from −8 down
[14] = plasmodial surface anion channel blockers, osmotic lysis – cell-based, P. falciparum Indochina, OD700, 2 h, primary screen (AID 1155);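 note: lysis reports solute entry through the parasite surface anion channel PSAC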; conditions: P. falciparum Indochina infected erythrocytes, higher = more signal, called active from +8 up or from −8 down
[15] = changes in parasitized red cell lysis, either direction – P. falciparum Indochina, OD700, 3 h, PSAC antagonist project, primary screen (AID 1156); conditions: P. falciparum-infected erythrocytes, osmotic lysis, higher = more signal, called active from +8 up or from −8 down
[16] = plasmodial surface anion channel blockers, osmotic lysis – cell-based, P. falciparum Indochina, OD700, 18 h, primary screen (AID 1157); conditions: P. falciparum Indochina infected erythrocytes, osmotic lysis OD700, 18 h; higher = more signal, called active from +8 up or from −8 down
[17] = S6 kinase pathway phospho-S6 level changes – cell-based, A549, cytoblot, luminescence, serum-stimulated, primary screen (AID 1158); conditions: 5 h, higher = more signal;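 note: serum-stimulated A549 lung adenocarcinoma cells; signal is phosphorylated S6 detected by cytoblot immunostaining with HRP secondary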
[18] = target: NADPH oxidase 2 (Homo sapiens) (UniProt P04839); test: compounds shifting NOX2 Amplex Red fluorescence – cell-based, HEK293-NOX2, PMA-stimulated, NOX inhibitor project, primary screen (AID 1159); conditions: 45 min, higher = more signal, called active from +8 up or from −8 down; note: test concentration not given here
[19] = target: NADPH oxidase 4 (Homo sapiens) (UniProt Q9NPH5); test: compounds shifting NOX4 Amplex Red fluorescence – cell-based, HEK293-NOX4, tetracycline-induced, NOX inhibitor project, primary screen (AID 1160); conditions: HEK293-NOX4, Amplex Red H2O2 fluorescence, 45 min; higher = more signal, called active from +8 up or from −8 down
[20] = target: NADPH oxidase 5 (Homo sapiens) (UniProt Q96PH1); test: compounds shifting NOX5 Amplex Red fluorescence – cell-based, HEK293-NOX5, NOX inhibitor project, primary screen (AID 1161); conditions: HEK293-NOX5, ionomycin, 45 min, higher = more signal
Sequence of NADPH oxidase 5 (Homo sapiens) (Q96PH1 whole entry, looked up): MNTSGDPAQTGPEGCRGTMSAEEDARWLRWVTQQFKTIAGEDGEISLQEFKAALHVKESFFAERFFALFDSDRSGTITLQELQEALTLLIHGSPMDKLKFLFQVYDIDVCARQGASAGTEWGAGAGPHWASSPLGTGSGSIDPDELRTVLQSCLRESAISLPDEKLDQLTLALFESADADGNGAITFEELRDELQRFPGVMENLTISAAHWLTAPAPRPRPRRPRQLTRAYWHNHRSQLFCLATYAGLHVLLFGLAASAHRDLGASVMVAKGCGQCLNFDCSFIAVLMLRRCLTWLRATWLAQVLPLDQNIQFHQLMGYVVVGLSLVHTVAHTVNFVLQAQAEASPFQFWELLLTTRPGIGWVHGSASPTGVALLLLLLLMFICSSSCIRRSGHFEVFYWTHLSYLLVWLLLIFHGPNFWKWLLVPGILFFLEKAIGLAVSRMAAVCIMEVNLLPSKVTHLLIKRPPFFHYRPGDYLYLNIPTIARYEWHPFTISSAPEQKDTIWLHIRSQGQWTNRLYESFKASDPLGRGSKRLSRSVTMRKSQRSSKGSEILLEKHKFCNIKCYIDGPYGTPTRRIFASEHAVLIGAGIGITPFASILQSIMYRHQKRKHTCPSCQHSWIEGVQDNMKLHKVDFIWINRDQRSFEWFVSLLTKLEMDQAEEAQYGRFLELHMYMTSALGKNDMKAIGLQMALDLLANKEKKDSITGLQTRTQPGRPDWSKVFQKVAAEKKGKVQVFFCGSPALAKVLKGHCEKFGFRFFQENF

Sequence of Streptavidin (Streptomyces avidinii) (P22629 whole entry, looked up): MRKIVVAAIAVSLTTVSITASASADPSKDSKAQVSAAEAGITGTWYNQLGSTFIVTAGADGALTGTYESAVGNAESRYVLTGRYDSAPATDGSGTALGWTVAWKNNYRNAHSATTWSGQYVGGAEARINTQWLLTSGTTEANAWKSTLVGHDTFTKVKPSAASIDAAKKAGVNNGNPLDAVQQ
Sequence of Torsin-1A (Homo sapiens) (O14656 whole entry, looked up): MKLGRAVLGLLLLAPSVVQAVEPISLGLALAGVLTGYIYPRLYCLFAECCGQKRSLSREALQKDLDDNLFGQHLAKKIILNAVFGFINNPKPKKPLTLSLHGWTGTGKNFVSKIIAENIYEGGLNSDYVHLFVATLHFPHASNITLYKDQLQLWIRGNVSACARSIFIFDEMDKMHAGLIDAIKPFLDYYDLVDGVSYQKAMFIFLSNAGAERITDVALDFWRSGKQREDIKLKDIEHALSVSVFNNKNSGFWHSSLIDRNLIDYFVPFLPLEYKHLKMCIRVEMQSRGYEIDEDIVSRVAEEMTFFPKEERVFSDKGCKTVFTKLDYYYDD
Sequence of NADPH oxidase 4 (Homo sapiens) (Q9NPH5 whole entry, looked up): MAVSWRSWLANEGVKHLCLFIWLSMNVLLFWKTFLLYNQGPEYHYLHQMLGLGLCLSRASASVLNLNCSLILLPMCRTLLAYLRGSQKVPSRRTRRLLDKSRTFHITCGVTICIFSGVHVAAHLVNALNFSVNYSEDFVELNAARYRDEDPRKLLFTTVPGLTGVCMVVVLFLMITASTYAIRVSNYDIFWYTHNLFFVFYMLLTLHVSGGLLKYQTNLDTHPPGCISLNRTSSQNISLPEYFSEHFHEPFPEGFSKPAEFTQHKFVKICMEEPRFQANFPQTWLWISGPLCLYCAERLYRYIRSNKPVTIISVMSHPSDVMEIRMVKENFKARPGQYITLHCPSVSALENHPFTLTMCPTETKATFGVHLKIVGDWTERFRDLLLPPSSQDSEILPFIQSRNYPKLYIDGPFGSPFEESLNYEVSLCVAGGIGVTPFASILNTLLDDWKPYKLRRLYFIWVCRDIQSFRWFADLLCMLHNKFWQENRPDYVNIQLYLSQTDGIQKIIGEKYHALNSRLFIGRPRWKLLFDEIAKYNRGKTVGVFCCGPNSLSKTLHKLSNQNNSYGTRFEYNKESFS
Sequence of NADPH oxidase 2 (Homo sapiens) (P04839 whole entry, looked up): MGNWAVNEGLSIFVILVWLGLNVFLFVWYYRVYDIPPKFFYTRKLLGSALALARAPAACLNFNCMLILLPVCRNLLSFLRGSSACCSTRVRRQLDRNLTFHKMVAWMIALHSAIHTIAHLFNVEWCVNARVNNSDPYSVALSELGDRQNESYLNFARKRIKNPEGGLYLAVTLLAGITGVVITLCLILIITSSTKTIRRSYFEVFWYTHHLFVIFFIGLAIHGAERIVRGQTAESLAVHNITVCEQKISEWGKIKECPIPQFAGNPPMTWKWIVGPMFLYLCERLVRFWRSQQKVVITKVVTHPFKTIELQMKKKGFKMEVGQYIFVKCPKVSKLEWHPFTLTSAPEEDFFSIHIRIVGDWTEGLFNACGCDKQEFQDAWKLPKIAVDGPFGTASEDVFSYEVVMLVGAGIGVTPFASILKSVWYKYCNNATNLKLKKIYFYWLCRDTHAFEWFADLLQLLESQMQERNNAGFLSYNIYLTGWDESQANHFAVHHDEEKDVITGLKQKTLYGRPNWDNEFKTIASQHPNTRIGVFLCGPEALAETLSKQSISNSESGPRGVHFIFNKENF

## CCN1C(=O)[C@H]2[C@H]3[C@H](O)[C@H](O)CC(=NNC(=O)OCc4ccc(OC)cc4)[C@H]3CC[C@H]2C1=O
[1]
  composite z-score: 0.153
[2]
  z-score: -0.0769 (inactive)
[3]
  z-score: 0.619 (inactive)
[4]
  z-score: 0.344 (inactive)
[5]
  z-score: -0.287 (inactive)
[6]
  composite z-score: 0.398
[7]
  composite z-score: 0.124
Torsin-1A (Homo sapiens) [8]
  composite z-score: 0.275
Torsin-1A (Homo sapiens) [9]
  composite z-score: -0.023
[10]
  composite z-score: -0.121
[11]
  z-score: 0.386 (inactive)
[12]
  composite z-score: 0.792
[13]
  z-score: 3.18 (inactive)
[14]
  z-score: -0.464 (inactive)
[15]
  z-score: 0.175 (inactive)
[16]
  z-score: 0.232 (inactive)
[17]
  z-score: 0.479
[18]
  z-score: -0.447 (inactive)
[19]
  z-score: 0.0987 (inactive)
[20]
  z-score: 0.0869

## COC(=O)C1=C(C)N(Cc2ccccc2)[C@]23O[C@](C(=O)OC)(C(=O)N2[C@@H]1c1ccccc1)[C@H]1C(=O)N(C)C(=O)[C@H]13
[1]
  composite z-score: 0.0757 and 0.142
[2]
  z-score: -1.01 (inactive) and -1.34 (inactive)
[3]
  z-score: 0.225 (inactive)
[4]
  z-score: 3.17 (inactive) and 0.019 (inactive)
[5]
  z-score: -0.735 (inactive) and -1.7 (inactive)
[6]
  composite z-score: 0.412 and 0.0225
[7]
  composite z-score: -0.278 and -0.179
Torsin-1A (Homo sapiens) [8]
  composite z-score: 0.314 and 0.263
Torsin-1A (Homo sapiens) [9]
  composite z-score: 0.691 and 0.524
[10]
  composite z-score: 0.548 and 0.736
[11]
  z-score: 0.903 (inactive) and 0.564 (inactive)
[12]
  composite z-score: -0.0418 and 0.223
[13]
  z-score: 1.35 (inactive) and -0.228 (inactive)
[14]
  z-score: 0.719 (inactive) and -1.26 (inactive)
[15]
  z-score: 0.501 (inactive) and -0.562 (inactive)
[16]
  z-score: 0.248 (inactive) and -1.16 (inactive)
[17]
  z-score: 0.486 and 0.567
[18]
  z-score: -0.56 (inactive) and -0.171 (inactive)
[19]
  z-score: -0.329 (inactive) and 0.811 (inactive)
[20]
  z-score: 1.57 and 0.888

## COc1ccc(-c2ccc3c(n2)CCCN3CC(O)CN2CCCc3nc(-c4ccc(Br)cc4)ccc32)cc1 (stereo not given)
[1]
  composite z-score: 0.353 and 0.0813
[2]
  z-score: -1.86 (inactive) and -0.196 (inactive)
[3]
  z-score: 0.766 (inactive) and 0.0378 (inactive)
[4]
  z-score: -0.434 (inactive) and -0.161 (inactive)
[5]
  z-score: -0.152 (inactive) and -0.116 (inactive)
[6]
  composite z-score: 1.41 and 0.932
[7]
  composite z-score: 0.136 and 0.204
Torsin-1A (Homo sapiens) [8]
  composite z-score: 0.438 and 0.224
Torsin-1A (Homo sapiens) [9]
  composite z-score: 0.528 and 0.588
[10]
  composite z-score: 1.03 and 0.76
[11]
  z-score: -0.018 (inactive) and 0.615 (inactive)
[12]
  composite z-score: 0.684 and 0.209
[13]
  z-score: 5.79 (inactive) and 1.91 (inactive)
[14]
  z-score: 1.07 (inactive) and 0.581 (inactive)
[15]
  z-score: 0.387 (inactive) and 0.0102 (inactive)
[16]
  z-score: 0.322 (inactive) and 0.32 (inactive)
[17]
  z-score: -0.506 and -0.456
[18]
  z-score: 0.181 (inactive) and 2.63 (inactive)
[19]
  z-score: 0.169 (inactive) and 0.657 (inactive)
[20]
  z-score: -2.32 and -0.243

## C[C@@H](ON=C1[C@H]2CCn3c(=O)n(-c4ccccc4)c(=O)n3[C@H]2[C@H](O)[C@@H]2O[C@H]12)c1cn([C@H](CO)Cc2ccccc2)nn1
[1]
  composite z-score: -0.174
[2]
  z-score: 1.13 (inactive)
[3]
  z-score: 0.867 (inactive)
[4]
  z-score: -0.157 (inactive)
[5]
  z-score: 1.45 (inactive)
[6]
  composite z-score: 0.0375
[7]
  composite z-score: -0.0313
Torsin-1A (Homo sapiens) [8]
  composite z-score: 0.185
Torsin-1A (Homo sapiens) [9]
  composite z-score: 0.199
[10]
  composite z-score: 0.403
[11]
  z-score: 0.328 (inactive)
[12]
  composite z-score: -0.049
[13]
  z-score: 0.508 (inactive)
[14]
  z-score: 0.461 (inactive)
[15]
  z-score: 0.373 (inactive)
[16]
  z-score: 0.367 (inactive)
[17]
  z-score: 0.164
[18]
  z-score: -0.622 (inactive)
[19]
  z-score: -0.268 (inactive)
[20]
  z-score: 0.259

## Cc1ccc(S(=O)(=O)N[C@H]2COC(=O)[C@@H](C)COC(=O)[C@H](C)NC(=O)CC=C[C@H]2C)cc1
[1]
  composite z-score: 0.105
[2]
  z-score: 0.365 (inactive)
[3]
  z-score: -0.16 (inactive)
[4]
  z-score: -0.204 (inactive)
[5]
  z-score: -0.253 (inactive)
[6]
  composite z-score: -0.192
[7]
  composite z-score: -0.128
Torsin-1A (Homo sapiens) [8]
  composite z-score: -0.233
Torsin-1A (Homo sapiens) [9]
  composite z-score: -0.11
[10]
  composite z-score: 0.837
[11]
  z-score: -0.117 (inactive)
[12]
  composite z-score: -0.195
[13]
  z-score: -0.306 (inactive)
[14]
  z-score: 0.286 (inactive)
[15]
  z-score: 0.501 (inactive)
[16]
  z-score: 0.0584 (inactive)
[17]
  z-score: -0.177
[18]
  z-score: -1.36 (inactive)
[19]
  z-score: 0.555 (inactive)
[20]
  z-score: 0.0658

## O=C1[C@H]2[C@H]3[C@H](O)[C@H](O)CC(=NOCc4ccccc4)[C@H]3CC[C@H]2C(=O)N1Cc1ccccc1
[1]
  composite z-score: 0.0003
[2]
  z-score: -5.42 (inactive)
[3]
  z-score: -0.788 (inactive)
[4]
  z-score: 0.796 (inactive)
[5]
  z-score: 0.888 (inactive)
[6]
  composite z-score: 0.725
[7]
  composite z-score: -0.257
Torsin-1A (Homo sapiens) [8]
  composite z-score: 0.119
Torsin-1A (Homo sapiens) [9]
  composite z-score: 0.358
[10]
  composite z-score: 0.659
[11]
  z-score: -0.925 (inactive)
[12]
  composite z-score: 0.0037
[13]
  z-score: 5.58 (inactive)
[14]
  z-score: 0.42 (inactive)
[15]
  z-score: 0.224 (inactive)
[16]
  z-score: -0.456 (inactive)
[17]
  z-score: 0.741
[18]
  z-score: -1.14 (inactive)
[19]
  z-score: -2.92 (inactive)
[20]
  z-score: -2.42
